# Sampled rows, rich in hits. Any-hit rate of the full collection: about 5.8%.
# KB-3-1 tox – KB-3-1 parental cell cytotoxicity | KB-3-1 viability, CellTiter-Glo ATP luminescence, 72 h | Potency, µM (series often up to 46.1 µM), usual class: cytotoxic | hit rate 1.4% among 400,000; note: % is set by controls: 0 for no effect and ±100 for the full control effect; nearly all actives have a fitted effect of over 60% in size
#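 Here the drug-naive KB-3-1 line serves as comparator for MDR sub-line selectivity; cells received compound titrations, 72 h at 37 °C, then CellTiter-Glo readout.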
# KB-V1 MDR tox – KB-V1 MDR subline cytotoxicity | AID 1347076 | Potency, µM (top dose mostly 46.1 µM), most hits filed as cytotoxic | KB-V1 MDR cells viability, CellTiter-Glo, 72 h | hit rate 3.4% among 400,000; note: % is set by controls: 0 for no effect and ±100 for the full control effect; nearly all actives have a fitted effect of over 60% in size
#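 qHTS viability screen in drug-selected KB-V1 MDR cells: 72 h compound treatment at 37 degrees C, ATP luminescence end point.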
# SW480 rereplic – inducers of DNA re-replication in SW480 colon cancer cells | SW480 DNA re-replication, Hoechst DNA content imaging, 48 h | Potency, µM (titrated, usually from 46.1 µM), for inactives: at the highest dose re-replication activation, actives largely listed as activators | hit rate 1.8% among 340,000 | AID 624297; note: % of control where 0% means no effect; nearly all actives have a fitted effect of over 55% in size
#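 First, 250 cells per well were seeded. Next, compound or vehicle (23 nL) was pinned in, plates sat 48 hr at 37 C. Finally Hoechst was added for 40 min before fluorescence scanning.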
# PINK1 modulator – changes PINK1 expression | PINK1 immunofluorescence, high-content cytometry, 24 h | Potency, µM (top dose mostly 76.6 µM), for inactives: at the highest dose activation (PINK1 increase), most hits filed as activators | hit rate 0.2% among 410,000 | AID 624263; active = well fitted activation curve with a large enough effect; inconclusive = small, poorly fitted or top-dose-only effect; cell line not stated here; note: % of control where 0% means no effect; nearly all actives have a fitted effect of over 65% in size
#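 Decision-based qHTS: stable cells, 24 h exposure to five compound concentrations, CCCP as control. Fixed cells stained for PINK1 plus nuclear, mitochondrial and cell markers, cytometer read.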
# MCF10A rereplic – induces DNA re-replication in MCF 10a normal breast cells; hit rate 2.9% among 350,000; Potency, µM (doses to about 46.1 µM), without a hit: at the highest dose activity, positive = re-replication, usual class: activators; MCF 10A DNA re-replication, Hoechst nuclear intensity, 48 h; AID 624296; note: % of control where 0% means no effect; nearly all actives have a fitted effect of over 50% in size
# 12-LOX inh – inhibitors of human 12S-lipoxygenase ALOX12 | P18054 | purified 12hLO, xylenol orange hydroperoxide absorbance | Potency, µM (series often up to 108 µM), for inactives: top-dose activity change, negative = inhibition, usual class: inhibitors | hit rate 1.1% among 580,000; note: % is set by controls: 0 for no effect and ±100 for the full control effect
# Target sequence (P18054 whole entry, looked up): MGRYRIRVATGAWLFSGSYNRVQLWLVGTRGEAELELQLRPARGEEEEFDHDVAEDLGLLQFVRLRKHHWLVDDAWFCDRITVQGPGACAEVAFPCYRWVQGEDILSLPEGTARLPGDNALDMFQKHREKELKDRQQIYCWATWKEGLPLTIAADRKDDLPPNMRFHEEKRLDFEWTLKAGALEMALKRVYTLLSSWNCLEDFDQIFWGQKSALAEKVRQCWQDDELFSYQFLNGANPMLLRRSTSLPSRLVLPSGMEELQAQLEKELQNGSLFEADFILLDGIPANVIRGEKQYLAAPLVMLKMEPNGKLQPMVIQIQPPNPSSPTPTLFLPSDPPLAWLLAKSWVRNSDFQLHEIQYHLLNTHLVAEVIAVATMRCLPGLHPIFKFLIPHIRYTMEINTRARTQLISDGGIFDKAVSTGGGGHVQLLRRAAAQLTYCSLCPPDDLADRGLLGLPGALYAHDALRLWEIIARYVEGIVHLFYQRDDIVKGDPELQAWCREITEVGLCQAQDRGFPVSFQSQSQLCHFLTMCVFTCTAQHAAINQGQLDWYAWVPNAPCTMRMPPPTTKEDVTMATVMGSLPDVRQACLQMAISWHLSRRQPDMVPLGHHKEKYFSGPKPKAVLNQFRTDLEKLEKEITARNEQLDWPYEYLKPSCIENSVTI
#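 Hydroperoxide product was detected by ferrous iron/xylenol orange as the 573 to 405 nm absorbance ratio. Arachidonic acid at 40 uM (final) was turned over for 30 min at room temperature by 150 nM human 12hLO, pH 7.0 Hepes buffer, after 15 min compound preincubation.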
# * = called active by the depositor; i = inactive; u = inconclusive; x = not tested or not shown; ! = a repeat was not active; [ ] = remark or other dose. Unless noted, calls come from the whole dose curve; as a rule, active = well fitted curve in the direction sought with a large enough effect; inconclusive = small, poorly fitted or top-dose-only effect, or another doubt; inactive = no such curve, though single readings can be large; an effect the other way counts as inactive or inconclusive. Potency is the fitted concentration of half-maximal effect.
SMILES,KB-3-1 tox,KB-V1 MDR tox,SW480 rereplic,PINK1 modulator,MCF10A rereplic,12-LOX inh
CC(C)N(CCC(=O)c1ccc2ccccc2c1)Cc1ccccc1,u,i,u,-0.8%,-42.1%,35.5µM*!
CCOc1ccc(NC(=O)c2cc(-c3ccc[nH]3)n[nH]2)cc1,x,x,x,x,x,-22.0%
COc1ccc(C(=O)N2CCN(c3nc4cc(C)ccc4cc3C#N)CC2)c(OC)c1,i,u,-6.7%,2.6%,-1.8%,0.0%
COc1cccc(C(=O)NC2CCCN(c3cc(-c4ccc(F)cc4)[nH]n3)C2)c1 (stereo unspecified),x,x,x,x,x,17.1%
CC(=O)N(C(C)=O)c1nc(-c2ccccc2)cn1/N=C/c1ccccc1,u,u,-3.1%,12.1%,11.6µM*,0.0%
Cc1ccccc1Cn1nc(C)c(NC(=O)C2(C)CC2(Cl)Cl)c1C (stereo unspecified),i,u,18.4µM*,2.3%,7.2%,0.6%
O=C(Nc1cccc2cccnc12)C1(c2ccccc2)CCC1,x,x,x,x,x,25.3%
CC(C)(C)C(=O)NC[C@H]1O[C@H](Cc2cc(-c3ccc(F)cc3)on2)CC[C@@H]1O,x,x,x,x,x,22.2%[176 µM]
CCNC(=S)N(Cc1ccco1)Cc1cc2cc(OCC)ccc2[nH]c1=O,i,u,-33.8%,3.1%,u,-13.1%
CCCCN(CCCC)S(=O)(=O)c1ccc(NC(=O)c2ccc([N+](=O)[O-])cc2Cl)cc1,u,16.4µM*,0.3%,8.1%,-2.3%,0.2%
N#Cc1ccccc1Sc1ccccc1C(=O)Oc1ccc(Cl)cc1Cc1ccccc1,x,x,x,x,x,3.9%
O=C(O)c1cc(N/N=C/c2ccc3c(c2)OCO3)ccc1Cl,i,i,6.2%[1.84 µM],-0.8%,4.7%,32.4%
Cc1nnc(SCCc2ccccc2)[nH]c1=O,i,i,-8.8%,-0.3%,11.6%,0.0%
Cc1ccc(C)c(S(=O)(=O)N2CCCC2CNC(=O)C(=O)NCc2ccccc2C)c1 (stereo unspecified),i,i,3.66µM*,-0.6%,-6.5%,-0.1%
Cc1cc(=O)[nH]c(SCCc2ccccc2)n1,16.4µM*,11.6µM*,-3.2%,-1.4%,-3.0%,-14.9%
O=[N+]([O-])c1ccc(/C=N/n2c(CO)nc3ccccc32)s1,u,i,3.26µM*,16.8%,13.6%,u
O=S(Cc1cccc(Cl)c1)Cc1cccc(C(F)(F)F)c1 (stereo unspecified),x,x,x,x,x,48.6%
N#Cc1ccc(COC(=O)c2ccc3c(c2)NC(=O)CS3)cc1,x,x,x,x,x,-6.2%
Cc1cc(C)c(/C=C(\C#N)S(=O)(=O)c2ccccc2)[nH]1,i,u,0.0%,8.9%,18.4µM*,-8.7%
O=C(COC(=O)c1cc2ccccc2[nH]1)Nc1ccc2ccccc2c1,x,x,x,x,x,-0.6%
Cc1nc2ccccc2c(=O)n1/N=C/c1ccc(N(C)C)cc1,i,i,-2.6%,-2.5%[38.3 µM],10.9%,19.3%
Cn1c(CCCOc2ccc(Cl)cc2Cl)nnc1SCC(=O)Nc1cccc(F)c1,i,i,-0.9%,2.0%,u,6.6%
Cc1ccc(Cc2cnc(NC(=O)CN3CCOCC3)s2)cc1Cl,i,u,-6.1%,x,-0.6%,7.2%
Cc1cc(C)cc(N(C(=O)c2nsc(Cl)c2Cl)C(C(=O)NC2CCCC2)c2ccc(O)cc2)c1 (stereo unspecified),i,18.4µM*,u,u,u,-12.1%
COc1cnc(-c2ccccn2)nc1Oc1ccccc1Cl,i,i,-9.5%,0.5%,2.9%,7.9%
SMILES,KB-3-1 tox,KB-V1 MDR tox,SW480 rereplic,PINK1 modulator,MCF10A rereplic,12-LOX inh
NC(C(=O)O)C1ON=C(Cl)C1O (stereo unspecified),0.326µM*,1.64µM*,u,-5.4%,0.4%,u
COC(=O)c1cc(S(=O)(=O)N(C)CC(=O)N2CCN(c3ccc(C(C)=O)cc3)CC2)cn1C,x,x,x,x,x,7.6%
O=[N+]([O-])c1cc(/C=N/O)ccc1N1CCCC1,u,u,11.6%,2.6%,-7.2%,-5.1%
C/C=C/c1ccc(OCCCCN2CC(C)CC(C)C2)c(OC)c1 (stereo unspecified),u,u,u,-0.4%,u,u
O=C(Cc1noc(C(=O)NCc2ccncc2)n1)Nc1cccc2ncccc12,x,x,x,x,x,8.3%
Cc1nc2ccccc2n1/N=C/c1ccc([N+](=O)[O-])s1,u,11.6µM*,u,u,18.4µM*,4.2%
CC(=O)Nc1cc(C(=O)COC(=O)c2ccc3ccccc3c2)ccc1O,x,x,x,x,x,-3.1%
COC(=O)[C@H]1[C@H](CO)[C@H]2Cn3c(ccc(Br)c3=O)[C@H]2N1Cc1ccccc1Cl,x,x,x,x,x,35.5µM*
COC(=O)c1ccc(CSc2ccc3nnc(-c4ccc(OC)c(OC)c4)n3n2)o1,i,7.31µM*,-17.8%,1.1%,-0.8%,-14.8%
O=c1oc2ccccc2cc1-c1csc(Nc2nc3c(F)cccc3s2)n1,16.4µM*,u,x,10.2%,5.8µM*,-25.6%
CC(O)CNc1nc2c(c(=O)n(C)c(=O)n2C)n1Cc1ccc(F)cc1 (stereo unspecified),x,x,x,x,x,10.5%
N#CC1=C(N)SC(N)=C(C#N)C1c1cccc(O)c1,i,i,8.1%,x,-14.4%,31.6µM*
O=C(NCc1ccco1)C(c1ccccc1)N(CC1CCCO1)C(=O)Cn1nnc2ccccc21 (stereo unspecified),i,20.6µM*,u,1.0%,-4.2%,0.0%
Cc1c(C(=O)Nc2ccc3oc(-c4cccnc4)nc3c2)oc2ccccc12,i,u,20.6µM*,6.2%,u,0.0%
COCc1cc(C)n(CC(=O)Nc2cc(C)c(C)cc2Br)c(=O)c1C#N,x,x,x,x,x,-1.8%
O=C(CSCc1cccc(Br)c1)N/N=C/c1ccc2c(c1)OCO2,18.4µM*,i,u,-3.4%,u,-9.3%
Cc1ccc2[nH]c(=O)c(CN(CCc3ccccc3)Cc3nnnn3CC3CCCO3)cc2c1 (stereo unspecified),i,14.6µM*,1.3%,1.6%[38.3 µM],-8.5%,u
CCC1(N2CCN(S(=O)(=O)c3cc(F)ccc3C)CC2)CCN(C(=O)NC)C1 (stereo unspecified),x,x,x,x,x,-21.4%
Cc1nc(SCCc2ccccc2)[nH]c(=O)c1C,3.26µM*,3.26µM*,u,0.0%,-5.3%,x
CCCC1CCCN(C(=O)Cn2nc(C)c3ccccc3c2=O)CC1 (stereo unspecified),x,x,x,x,x,29.3%
CC1CCCCC1NC(=O)CS(=O)Cc1coc(-c2ccc(F)cc2)n1 (stereo unspecified),x,x,x,x,x,70.3%
COc1ccc(OCCCn2cc(/C=C3/C(=N)N4C=C(C)SC4=NC3=O)c3ccccc32)cc1,i,10.3µM*,-7.4%,5.1%,14.9%,40.6%
COCc1nnc(NC(=O)CCc2ccc(-c3ccc(C)cc3)o2)s1,x,x,x,x,x,-19.4%
Cc1cccc(Cn2c(NCCO)nc3c2c(=O)n(C)c(=O)n3C)c1,u,4.11µM*,-4.1%,6.8%[38.3 µM],-10.7%,u
C/C(=N\Nc1nc(C)cc(-c2ccccc2)n1)c1ccc(C)o1,i,u,6.5%,0.1%,26.2%,0.0%
Cc1ccccc1-c1nccc(-n2ccnc2)n1,x,x,x,-0.1%,x,7.94µM*
COc1cccc(/C=N/n2c(-c3n[nH]c4c3CCC4)n[nH]c2=S)c1O,i,i,1.1%,-3.4%,-0.1%,39.8µM*

# Source: PubChem (National Center for Advancing Translational Sciences (NCATS))
